Reference: PubChem BioAssay (Tox21)
Results filed as inconclusive are left out. The source made the active and inactive calls. Unless noted, calls follow the shape of the full dose curve.

Columns and labels:
[1] = Nuclear factor erythroid 2-related factor 2/antioxidant responsive element (Nrf2/ARE) small molecule agonists: qHTS cell viability counter screen in human keratinocytes (AID 1919968; active = well fitted curve in the direction sought with a large enough effect in the repeat runs; an effect the other way counts as inactive or inconclusive; also: nearly all actives have a fitted effect of over 55% in size)
Outline: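 CellTiter-Fluor fluorescence, read 1 h after reagent, gave viability in the same wells as the ARE-luciferase assay. KeratinoSens cells (1,500/well) had 23 h compound exposure at 37 C/5% CO2 following 5 h plating.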

[2] = Nuclear factor erythroid 2-related factor 2/antioxidant responsive element (Nrf2/ARE) small molecule agonists: luciferase reporter gene qHTS assay in human keratinocytes (AID 1919969); also: nearly all actives have a fitted effect of over 35% in size
[3] = biological target: Gonadotropin-releasing hormone receptor (Homo sapiens) (UniProt P30968); experiment: Human gonadotropin-releasing hormone receptor (GnRHR) small molecule agonists, calcium flux assay in GnRHR-HEK293 cells (AID 1920063); also: nearly all actives have a fitted effect of over 35% in size
Sequence of Gonadotropin-releasing hormone receptor (Homo sapiens) (P30968 whole entry, looked up): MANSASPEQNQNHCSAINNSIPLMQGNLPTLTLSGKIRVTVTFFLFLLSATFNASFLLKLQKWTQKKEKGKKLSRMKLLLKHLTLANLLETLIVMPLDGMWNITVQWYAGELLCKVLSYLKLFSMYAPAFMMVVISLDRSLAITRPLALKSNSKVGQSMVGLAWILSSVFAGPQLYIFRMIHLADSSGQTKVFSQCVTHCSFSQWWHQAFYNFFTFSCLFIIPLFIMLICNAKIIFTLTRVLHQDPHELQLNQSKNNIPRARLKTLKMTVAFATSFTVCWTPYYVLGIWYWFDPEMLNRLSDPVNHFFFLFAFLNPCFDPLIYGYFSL
Outline: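 Agonist mode: compounds at 15 concentrations, in triplicate, went onto calcium dye-loaded GnRHR-HEK293 cells. Intracellular calcium was then followed as 480/540 nm fluorescence at 1 s intervals over 3 min.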

[4] = biological target: KiSS-1 receptor (Homo sapiens) (UniProt Q969F8); experiment: Human kisspeptin (KISS1R) small molecule agonists, calcium flux assay in KISS1R-HEK293 cells (AID 1920064; active = well fitted curve in the direction sought with a large enough effect in the repeat runs; an effect the other way counts as inactive or inconclusive)
Sequence of KiSS-1 receptor (Homo sapiens) (Q969F8 whole entry, looked up): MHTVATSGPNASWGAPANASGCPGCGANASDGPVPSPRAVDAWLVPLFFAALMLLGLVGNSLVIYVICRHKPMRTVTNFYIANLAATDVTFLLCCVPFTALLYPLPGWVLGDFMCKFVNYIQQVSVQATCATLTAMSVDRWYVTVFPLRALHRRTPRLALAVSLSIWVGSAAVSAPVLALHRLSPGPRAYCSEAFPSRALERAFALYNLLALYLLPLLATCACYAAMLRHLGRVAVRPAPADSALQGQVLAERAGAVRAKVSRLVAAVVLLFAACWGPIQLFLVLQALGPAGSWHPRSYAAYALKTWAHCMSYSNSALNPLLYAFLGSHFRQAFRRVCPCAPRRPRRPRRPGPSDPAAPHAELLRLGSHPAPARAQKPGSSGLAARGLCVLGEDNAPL
Outline: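 Agonist mode: intracellular calcium rise tracked at 1 s intervals over 3 min (480/540 nm) immediately after compound addition to dye-loaded KISS1R-HEK293 stable cells. Each compound tested at 15 concentrations in triplicate.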

[5] = G protein-coupled receptor (GPCR) small molecule agonists, calcium flux assay: HEK293 wild type cell line counter screen (AID 1920065)
Outline: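 Calcium flux counter screen: compound added in agonist mode at 15 concentrations in triplicate to dye-loaded parental HEK293 cells. Fluorescence (480/540) read kinetically for 3 min; ATP served as positive control.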

[6] = p53 small molecule agonists, cell-based qHTS assay with human liver microsomes (AID 1963577);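 also: p53 response element beta-lactamase reporter cells with liver microsomes plus NADPH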
Outline: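 In this qHTS, p53 response-element beta-lactamase cells receive test compound together with a microsome/NADPH activating system (0.5 mg/mL final each) and are incubated 16 h at 37 C before LiveBLAzer fluorescence detection.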

[7] = p53 small molecule agonists, cell-based qHTS assay with rat liver microsomes (AID 1963578)
Outline: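 Agonist mode in p53RE-bla reporter cells, with compounds co-incubated 16 h at 37 C alongside 0.5 mg/mL rat liver microsomes and 0.5 mg/mL NADPH (final), followed by a 2 h LiveBLAzer detection step.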

[8] = p53 small molecule agonists, cell-based qHTS assay with human liver microsomes: qHTS cell viability counter screen (AID 1963579); also: nearly all actives have a fitted effect of over 45% in size
Outline: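 Metabolically activated exposure: compounds, human liver microsomes and NADPH (0.5 mg/mL final apiece) were added to p53RE-bla cells seeded 5 h earlier, left 16 h at 37 C, and then assessed for viability by CellTiter-Glo luminescence.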

[9] = p53 small molecule agonists, cell-based qHTS assay: qHTS cell viability counter screen (AID 1963581); also: nearly all actives have a fitted effect of over 45% in size
Outline: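 Counter screen read by CellTiter-Glo luminescence (ATP content, 30 min at room temperature), run in the same wells as the beta-lactamase reporter read. HCT-116 p53RE-bla cells saw compounds for 16 h at 37 C.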

[10] = p53 small molecule agonists, cell-based qHTS assay (AID 1963582; active = well fitted activation curve with a large enough effect in the signal ratio in the repeat runs, not every such curve was filed as active; the % refers to the signal ratio)
Outline: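 Read-out is beta-lactamase FRET fluorescence after 2 h at room temperature with LiveBLAzer B/G substrate. p53 response element-bla cells were treated 16 h at 37 C with compounds in DMSO, added 5 h after seeding.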

[11] = biological target: 5-hydroxytryptamine receptor 2A (Homo sapiens) (UniProt P28223); experiment: 5-hydroxytryptamine receptor 2A (HTR2A) small molecule antagonists, cell-based qHTS assay (AID 1963586); also: nearly all actives have a fitted effect of over 45% in size
Sequence of 5-hydroxytryptamine receptor 2A (Homo sapiens) (P28223 whole entry, looked up): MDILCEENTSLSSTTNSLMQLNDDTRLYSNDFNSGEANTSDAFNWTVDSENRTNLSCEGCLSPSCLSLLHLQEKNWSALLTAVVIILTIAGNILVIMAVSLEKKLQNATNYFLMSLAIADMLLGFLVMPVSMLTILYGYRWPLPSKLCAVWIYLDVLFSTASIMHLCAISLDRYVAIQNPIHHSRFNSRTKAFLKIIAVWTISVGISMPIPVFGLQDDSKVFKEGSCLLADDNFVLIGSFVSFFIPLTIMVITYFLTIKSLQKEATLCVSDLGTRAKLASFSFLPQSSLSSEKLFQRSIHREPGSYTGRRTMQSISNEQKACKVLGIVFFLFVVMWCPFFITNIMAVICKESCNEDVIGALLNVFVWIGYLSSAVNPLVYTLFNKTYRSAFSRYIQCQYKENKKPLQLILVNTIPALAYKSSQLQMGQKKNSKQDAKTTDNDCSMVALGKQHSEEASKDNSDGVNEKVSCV
Outline: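 CHO cells stably expressing human HTR2A were plated for 18 h at 37 C, then loaded with calcium dye for 1 h. Compounds were preincubated 5 min at room temperature before DOI (4 nM solution) was added. Kinetic fluorescence was read for 3 min.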

[12] = biological target: Muscarinic acetylcholine receptor M1 (Homo sapiens) (UniProt P11229); experiment: Cholinergic receptor muscarinic 1 (CHRM1) small molecule agonists, cell-based qHTS assay (AID 1963589); also: nearly all actives have a fitted effect of over 35% in size
Sequence of Muscarinic acetylcholine receptor M1 (Homo sapiens) (P11229 whole entry, looked up): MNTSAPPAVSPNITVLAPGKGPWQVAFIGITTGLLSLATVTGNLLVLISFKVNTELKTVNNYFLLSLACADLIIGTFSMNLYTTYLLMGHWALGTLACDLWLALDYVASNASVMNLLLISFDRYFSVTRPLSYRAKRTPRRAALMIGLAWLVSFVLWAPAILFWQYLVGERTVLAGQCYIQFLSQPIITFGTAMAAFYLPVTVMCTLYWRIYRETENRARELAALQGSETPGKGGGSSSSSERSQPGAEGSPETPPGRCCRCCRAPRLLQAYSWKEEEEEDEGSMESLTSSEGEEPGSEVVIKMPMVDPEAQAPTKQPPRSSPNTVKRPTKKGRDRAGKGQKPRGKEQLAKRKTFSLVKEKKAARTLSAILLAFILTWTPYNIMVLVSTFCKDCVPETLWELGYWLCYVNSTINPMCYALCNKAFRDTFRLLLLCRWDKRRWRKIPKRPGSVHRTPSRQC
Outline: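 Agonist-mode calcium-flux screen: compounds at 15 concentrations, three independent runs, were pin-transferred onto dye-loaded human CHRM1-CHO cells. Fluorescence was then recorded kinetically every second over minutes.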

[13] = cAMP Responsive Elements (CRE) small molecule agonists, cell-based qHTS assay (AID 1963590)
Outline: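 Agonist mode: compound added to CRE-bla HEK 293T cells (2,000/well, 18 h after plating) for 3 h at 37 C/5% CO2. Reporter activity detected via FRET beta-lactamase substrate, 2 h room-temperature loading.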

[14] = cAMP Responsive Elements (CRE) small molecule antagonists, cell-based qHTS assay (AID 1963591; active = well fitted inhibition curve with a large enough effect in the signal ratio in the repeat runs, not every such curve was filed as active; the % refers to the signal ratio)
Outline: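 Antagonist mode: compounds are added alongside the adenylyl cyclase activator NKH477 (0.25 uM final) to CRE-bla HEK293T cells for 3 h. LiveBLAzer FRET substrate, 2 h at room temperature, reports bla expression.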

[15] = biological target: Beta-2 adrenergic receptor (Homo sapiens) (UniProt P07550); experiment: Adrenergic beta2 receptor (ADRB2) small molecule antagonists, cell-based qHTS assay (AID 1963592); also: series mostly up to about 92 µM; nearly all actives have a fitted effect of over 50% in size
Sequence of Beta-2 adrenergic receptor (Homo sapiens) (P07550 whole entry, looked up): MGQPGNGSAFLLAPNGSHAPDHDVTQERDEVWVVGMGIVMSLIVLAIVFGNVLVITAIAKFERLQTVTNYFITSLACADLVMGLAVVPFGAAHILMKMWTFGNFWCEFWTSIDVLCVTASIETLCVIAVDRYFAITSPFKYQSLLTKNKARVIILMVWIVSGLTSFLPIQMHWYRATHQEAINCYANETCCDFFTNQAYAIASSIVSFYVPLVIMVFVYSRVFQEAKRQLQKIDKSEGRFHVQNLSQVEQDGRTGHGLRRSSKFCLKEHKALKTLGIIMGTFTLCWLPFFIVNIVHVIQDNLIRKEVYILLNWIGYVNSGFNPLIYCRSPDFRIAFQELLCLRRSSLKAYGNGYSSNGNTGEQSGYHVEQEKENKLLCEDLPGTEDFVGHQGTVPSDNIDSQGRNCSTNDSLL
Outline: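 Assay format: CHO-ADRB2 cells, 18-20hr seeding at 37C/5% CO2, then compound plus 1nM isoproterenol agonist mix for 0.5hr RT. Homogeneous time-resolved fluorescence cAMP detection after 1hr, expressed as 665/615 nm ratio.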

[16] = biological target: D(2) dopamine receptor (Homo sapiens) (UniProt P14416); experiment: Dopamine D2 receptor (DRD2) small molecule agonists, cell-based qHTS assay (AID 1963594); also: nearly all actives have a fitted effect of over 35% in size
Sequence of D(2) dopamine receptor (Homo sapiens) (P14416 whole entry, looked up): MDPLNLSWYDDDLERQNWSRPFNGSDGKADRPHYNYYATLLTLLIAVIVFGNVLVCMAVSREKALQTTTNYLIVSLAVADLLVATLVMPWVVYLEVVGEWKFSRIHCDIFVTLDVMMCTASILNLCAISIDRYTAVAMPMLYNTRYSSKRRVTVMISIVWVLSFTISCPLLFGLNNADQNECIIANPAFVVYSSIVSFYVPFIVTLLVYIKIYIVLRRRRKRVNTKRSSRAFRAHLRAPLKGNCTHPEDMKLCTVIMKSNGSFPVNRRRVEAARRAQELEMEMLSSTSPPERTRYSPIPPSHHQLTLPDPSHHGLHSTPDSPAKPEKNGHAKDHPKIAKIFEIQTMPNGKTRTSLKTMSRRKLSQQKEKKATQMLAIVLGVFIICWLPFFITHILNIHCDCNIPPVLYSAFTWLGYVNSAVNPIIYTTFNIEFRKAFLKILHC
Outline: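 cAMP accumulation in DRD2-HEK293 cells measured by HTRF after 1 h detection; compounds added 10 min before NKH477 (200nM […]) forskolin-analogue stimulation, 30 min at room temperature, with Ro20-1724 present at 0.1 mM final.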

[17] = biological target: 5-hydroxytryptamine receptor 2A (Homo sapiens) (UniProt P28223); experiment: 5-hydroxytryptamine receptor 2A (HTR2A) small molecule agonists, cell-based qHTS assay (AID 1963587); also: nearly all actives have a fitted effect of over 30% in size
Outline: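 Kinetic calcium-flux fluorescence (2 min, 1 sec intervals) after compound addition in agonist mode. HTR2A-CHO cells were cultured 18 h, then dye-loaded 1 h at 37 C.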

[18] = biological target: Muscarinic acetylcholine receptor M1 (Homo sapiens) (UniProt P11229); experiment: Cholinergic receptor muscarinic 1 (CHRM1) small molecule antagonists, cell-based qHTS assay (AID 1963588); also: nearly all actives have a fitted effect of over 40% in size
Outline: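 Compounds were tested at 15 concentrations in three independent runs. Dye-loaded CHRM1-CHO cells were exposed 5 min at room temperature before stimulation by acetylcholine added at 50nM. Intracellular calcium was read kinetically on FDSS for 3 min.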

[19] = biological target: D(2) dopamine receptor (Homo sapiens) (UniProt P14416); experiment: Dopamine D2 receptor (DRD2) small molecule antagonists, cell-based qHTS assay (AID 1963595; active = well fitted inhibition curve with a large enough effect in the signal ratio in the repeat runs, with a control signal flat; the % refers to the signal ratio)
Outline: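 Antagonist mode in DRD2-HEK293 cells: after compound addition with 0.1 mM Ro20-1724, cells received quinpirole (12 nM) and NKH477 (200 nM) for 30 min at room temperature; HTRF cAMP read after 1 h detection.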

Measured: Potency

COc1cc2c(Nc3ccc(Br)cc3F)ncnc2cc1OCC1CCN(C)CC1
inactive: [1] | [2] | [3] | [4] | [5] | [6] | [7] | [8] | [9] | [10] | [11] | [12] | [13] | [14] | [15] | [16]

CC(=O)[O][Al][O]C(C)=O
inactive: [1] | [2] | [3] | [4] | [5] | [6] | [7] | [8] | [9] | [10] | [11] | [17] | [18] | [12] | [13] | [14] | [15] | [16] | [19]

CC1(C)[C@@H]2CC[C@]3(C2)[C@@H]1C(=O)CCC3(C)C
inactive: [1] | [2] | [3] | [4] | [5] | [6] | [7] | [8] | [9] | [10] | [11] | [17] | [18] | [12] | [13] | [14] | [15] | [16] | [19]

CCC(=O)OC(C)c1ccccc1 (stereo not drawn)
inactive: [1] | [2] | [3] | [4] | [5] | [6] | [7] | [8] | [9] | [10] | [11] | [17] | [18] | [12] | [13] | [14] | [15] | [16]

CN1C(=O)CC(C)(c2ccccc2)C1=O (stereo not drawn)
inactive: [1] | [2] | [3] | [4] | [5] | [6] | [7] | [8] | [9] | [10] | [18] | [12] | [13] | [14] | [15] | [16] | [19]

C1CCCCC1
inactive: [1] | [2] | [3] | [4] | [5] | [6] | [7] | [8] | [9] | [10] | [11] | [17] | [18] | [12] | [13] | [14] | [15] | [16] | [19]

C=C(C)[C@@H]1CCC2=CC(=O)C[C@@H](C)[C@]2(C)C1
inactive: [1] | [2] | [3] | [4] | [5] | [6] | [7] | [8] | [9] | [10] | [11] | [17] | [18] | [12] | [13] | [14] | [15] | [16] | [19]

O=C(c1ccc(Cl)cc1)c1ccc(Cl)cc1
inactive: [1] | [2] | [3] | [4] | [5] | [6] | [7] | [8] | [9] | [10] | [11] | [17] | [18] | [12] | [13] | [14] | [15] | [19]

CCCCOC(=O)C(=O)OCCCC
inactive: [1] | [2] | [3] | [4] | [5] | [6] | [7] | [8] | [9] | [10] | [11] | [17] | [18] | [12] | [14] | [16] | [19]

CC(=O)c1ccc(O)c(C(N)=O)c1
inactive: [1] | [2] | [3] | [4] | [5] | [6] | [7] | [8] | [9] | [10] | [11] | [18] | [12] | [14] | [15] | [16] | [19]

CNCCO
inactive: [1] | [2] | [3] | [4] | [5] | [6] | [7] | [8] | [9] | [10] | [11] | [17] | [18] | [12] | [13] | [14] | [15] | [16] | [19]

CCC(=O)OC(C)(C)C1CC=C(C)CC1 (stereo not drawn)
inactive: [1] | [2] | [3] | [4] | [5] | [6] | [7] | [8] | [9] | [10] | [11] | [17] | [18] | [13] | [14] | [15] | [16] | [19]

NC(=O)Nc1ccc(Cl)cc1
inactive: [1] | [2] | [3] | [4] | [5] | [6] | [7] | [8] | [9] | [10] | [11] | [17] | [18] | [12] | [13] | [14] | [15] | [16] | [19]

CC(=O)N(O)CCCCCNC(=O)CCC(=O)N(O)CCCCCNC(=O)CCC(=O)N(O)CCCCCN
inactive: [1] | [2] | [3] | [4] | [5] | [6] | [7] | [8] | [9] | [11] | [17] | [18] | [12] | [13] | [14] | [15] | [16] | [19]
